Screens deposited in PubChem BioAssay by Johns Hopkins Ion Channel Center.
A selection: hits, their analogues and other compounds. The true share with any hit is near 1.6%.
KCNQ2 block: inhibitors of rat KCNQ2 potassium channel; B-score at 10 µM; CHO-K1 KCNQ2, FluxOR thallium flux, 20 min; stronger effect = lower value; AID 2156; hit rate 1.1% among 310,000;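 active = fluorescence ratio B-score at most minus 3 library SDs, with starting brightness B-score within 2 library SDs, cut at about -5.5 in these data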
KCNQ2 pot: potentiators of rat KCNQ2 potassium channel; CHO-K1 KCNQ2, FluxOR thallium flux fluorescence; stronger effect = higher value; O88943; AID 2239; hit rate 0.54% among 310,000; B-score at 10 µM;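 active = fluorescence ratio B-score at least 3 SD of library B-scores, with initial fluorescence B-score within 3 of them, cut at about 5.3 in these data; same plate scores as AID 2156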;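 note: B-score of peak minus minimum over baseline fluorescence ratio after K+ and Tl+ stimulus; positive B-score means potentiation of KCNQ2 with more thallium influx and brighter signal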
KCNQ2 block conf: rat KCNQ2 channel inhibition, confirmatory screen | activity change, negative = inhibition, % at 10 µM | KCNQ2-expressing cells, thallium flux; stronger effect = lower value | shares compounds with KCNQ2 block | AID 493025 | hit rate 57% among 1,000
KCNQ1 spec: selectivity of KCNQ2 inhibitors against human KCNQ1 | shares compounds with KCNQ2 block | KCNQ1-expressing cells, FluxOR thallium flux fluorescence; stronger effect = lower value | activity change, negative = inhibition, % at 10 µM | hit rate 15% among 1,000 | AID 493026;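 active = activity change at least 3 SD of negative controls below their mean in both duplicate wells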;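 note: CHO cells stably transfected with KCNQ1 and depolarized by potassium stimulus; peak minus minimum fluorescence over baseline after thallium addition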
Target sequence (P51787 whole entry, looked up): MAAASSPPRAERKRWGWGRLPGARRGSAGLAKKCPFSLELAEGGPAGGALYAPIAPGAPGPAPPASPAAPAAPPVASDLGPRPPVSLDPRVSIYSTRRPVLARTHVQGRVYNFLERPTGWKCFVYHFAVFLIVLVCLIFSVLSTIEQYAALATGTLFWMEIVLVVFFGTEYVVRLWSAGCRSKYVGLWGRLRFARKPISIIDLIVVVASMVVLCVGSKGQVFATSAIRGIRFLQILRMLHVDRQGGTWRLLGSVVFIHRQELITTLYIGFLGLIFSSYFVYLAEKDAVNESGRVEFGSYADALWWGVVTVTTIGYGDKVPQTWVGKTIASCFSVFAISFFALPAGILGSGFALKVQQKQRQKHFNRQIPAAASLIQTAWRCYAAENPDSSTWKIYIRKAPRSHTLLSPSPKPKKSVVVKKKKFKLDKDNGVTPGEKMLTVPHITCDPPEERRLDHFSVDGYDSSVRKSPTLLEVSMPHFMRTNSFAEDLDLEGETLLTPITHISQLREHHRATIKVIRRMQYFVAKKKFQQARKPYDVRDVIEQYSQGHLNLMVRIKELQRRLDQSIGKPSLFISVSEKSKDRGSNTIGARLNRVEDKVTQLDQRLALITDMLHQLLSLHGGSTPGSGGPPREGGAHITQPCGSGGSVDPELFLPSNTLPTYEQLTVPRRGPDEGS
CHO Tl ctr: activity in parental CHO cells lacking KCNQ2 | activity change, % at 10 µM | AID 493029 | thallium flux counter-screen; stronger effect = lower value | hit rate 14% among 1,000 | shares compounds with KCNQ2 block
KCNQ2 patch conf: rat KCNQ2 inhibition confirmed by electrophysiology. shares compounds with KCNQ2 block. KCNQ2-expressing cells, automated patch clamp current. calls only at 10 µM. hit rate 49% among 550
A number is an active result; . = inactive; / = not tested or not shown; + = active, no number. Unless noted, the rule behind the calls is not given here.

SMILES	KCNQ2 block	KCNQ2 pot	KCNQ2 block conf	KCNQ1 spec	CHO Tl ctr	others
Cc1ccc(CCNC(=O)c2nnc(CS(=O)(=O)c3ccccc3)o2)cc1	.	/	/	/	/
CC1CN(c2nnc(-c3ccccc3)c3ccccc23)CC(C)O1 (stereo not given)	.	.	/	/	/
CCOC(=O)C1C(=O)C=C(c2ccc(C)cc2)CC1c1ccccc1 (stereo not given)	-7.15	.	-26.0%	.	.	KCNQ2 patch conf=.
O=C(Cc1c(F)cccc1Cl)Nc1ccccc1N1CCCCC1	.	/	/	/	/
CC(NC(=O)/C(C#N)=C/c1cn[nH]c1-c1ccccc1)c1ccccc1 (stereo not given)	.	/	/	/	/
COc1ccc(CNCCC(c2ccc(OC(C)C)cc2)c2ccccc2OC)cc1OC (stereo not given)	.	/	/	/	/
Cc1cc(C)cc(NC(=O)C(OC(=O)Cn2cnc3c2c(=O)n(C)c(=O)n3C)c2ccccc2)c1 (stereo not given)	-8.97	.	-24.0%	.	.	KCNQ2 patch conf=.
CN(C)S(=O)(=O)c1ccc(C(=O)OC2CCOC2=O)cc1 (stereo not given)	.	.	/	/	/
CCn1c(CC(=O)Nc2ccc(C)cc2)nnc1SCC(=O)NCc1ccccc1	.	/	/	/	/
COc1ccc(-c2cc(C(F)(F)F)n3ncc(C(=O)N4CCc5ccccc5C4)c3n2)cc1	-6.8	.	.	.	.
Cc1ccc2nc(-c3ccccc3)cc(C(=O)N3CC(C)OC(C)C3)c2c1 (stereo not given)	-9.3	.	-30%	.	.	KCNQ2 patch conf=+
O=C(COc1ccccc1-c1ccccc1)N/N=C/c1cccc2ccccc12	-7.8	.	.	.	.
CCOc1cc(CNCc2cccs2)cc(Br)c1OCC	.	/	/	/	/
CS(=O)(=O)N(CC(=O)N1CCN(C(c2ccccc2)c2ccccc2)CC1)C1CCCCC1	.	.	/	/	/
Cc1[nH]c2ccc(C(=O)NCCN3CCOCC3)cc2c1C	.	/	/	/	/
NCCCNc1nc(N)c([N+](=O)[O-])c(NC2CCCCC2)n1	.	.	/	/	/
CCN(CC)C(=O)c1cc2c(=O)c3cc(Cl)ccc3oc2nc1C	-7.4	.	-28%	.	.	KCNQ2 patch conf=+
CN(C)c1cccc(C(=O)N(C)C2CCCN(Cc3ccccc3F)C2)c1 (stereo not given)	.	/	/	/	/
COc1ccc(CCCNC(=O)C2CCC(=O)N(CCc3cccc(F)c3)C2)cc1 (stereo not given)	.	/	/	/	/
Cc1ccccc1C(=NC(=O)c1ccccc1)c1ccccc1	-8.46	.	-28.5%	.	.	KCNQ2 patch conf=+
O=C(CSc1nnc(-c2ccco2)n1Cc1ccco1)NCc1cccs1	.	.	/	/	/
O=C(NCCC(=O)N(CCc1ccccc1)Cc1ccccc1)c1ccc(Br)cc1	-9.15	.	-18.5%	.	.	KCNQ2 patch conf=.
COc1ccc(S(=O)(=O)N2CCc3ccccc32)cc1C(=O)OCc1nnc(-c2ccccc2)o1	.	/	/	/	/
CC(OC(=O)c1nc(-c2ccccc2)n(-c2ccccc2)n1)C(=O)Nc1cc(Cl)cc(Cl)c1 (stereo not given)	-6.86	.	.	.	.
Cc1ccc(OS(=O)(=O)c2ccc(N3C(=O)CCC3=O)cc2)cc1	.	/	/	/	/
SMILES	KCNQ2 block	KCNQ2 pot	KCNQ2 block conf	KCNQ1 spec	CHO Tl ctr	others
Oc1ccc(N=Nc2cccc(Cl)c2)cc1C=Nc1ccc(N2CCOCC2)cc1	.	.	/	/	/
Cn1cc(C(=O)Nc2ccc(C#N)cc2)c2ccccc2c1=O	.	.	/	/	/
O=C(CCNc1cccc(F)c1)c1cccc([N+](=O)[O-])c1	-6.7	.	.	.	.
O=C(O)CCCNC(=O)Cc1ccccc1	.	/	/	/	/
CCCN(CCC)C(=O)Cc1coc2ccc3ccccc3c12	-7.32	.	.	.	.
COc1ccc(CCNC(=O)c2cc(COc3c(C)cccc3C)on2)c(OC)c1	.	/	/	/	/
Cc1ccc(C)c(NC(=O)c2ccccc2O)c1	.	.	/	/	/
CC(C)CC(OC(=O)c1nsc(Cl)c1Cl)C(=O)NC1CCCC1 (stereo not given)	.	.	/	/	/
Cc1ccnc(NS(=O)(=O)c2ccc(NS(C)(=O)=O)cc2)n1	.	/	/	/	/
CCN(CC)S(=O)(=O)c1ccc(N2CCOCC2)c(NC(=S)NC(=O)c2ccco2)c1	-7.3	.	-34%	.	.	KCNQ2 patch conf=+
O=S(=O)(NCc1ccc(Cl)cc1)c1cccc2cccnc12	.	.	/	/	/
CCCc1cc(=O)oc2cc(C)cc(OCC(=O)Nc3cccnc3)c12	.	.	/	/	/
CCC(C)Sc1cccc(-c2nc3ccc(Cl)cn3c2NCc2ccccc2)c1 (stereo not given)	-7.3	.	-33.0%	-37.5%	-25.0%	KCNQ2 patch conf=+
Cc1cc(NC(=O)COC(=O)C2CC(=O)N(c3ccc(Cl)cc3)C2)no1 (stereo not given)	.	/	/	/	/
c1ccc(N/N=C(\Cc2ncc[nH]2)c2ccccc2)cc1	.	/	/	/	/
CC1CCN(Cc2nnnn2CCCC(=O)N(C)C2CCOC2)CC1 (stereo not given)	.	.	/	/	/
O=C(NCc1ccc(F)cc1)Nc1ccc(Cl)cc1	.	.	/	/	/
Cc1c(CCOC(=O)CC23CC4CC(CC(C4)C2)C3)sc[n+]1CC(=O)c1ccccc1	-8.5	.	-20%	.	.	KCNQ2 patch conf=+
COc1cccc(C(=O)Nc2ccc(NC(C)=O)cc2)c1	.	/	/	/	/
COc1cc2c(cc1NC(=O)c1ccc(C(C)(C)C)cc1)CCCC2	-7.2	.	.	.	.
Cc1ccc2c(c1)/C(=C/c1ccc(F)cc1)C(=O)N2	.	.	/	/	/
CCCCC(=O)N(Cc1ccc(-c2ccccc2-c2nn[nH]n2)cc1)[C@H](C(=O)O)C(C)C	.	.	/	/	/
O=C(NCc1cccs1)C1CCN(S(=O)(=O)c2cccc([N+](=O)[O-])c2)CC1	.	/	/	/	/
CN(CCCS(=O)(=O)[O-])c1ccc(/C=C/c2ccc3ccccc3[n+]2C)cc1	.	/	/	/	/
Cc1ccc(NC(=S)NC(=O)c2ccc(-c3ccc(Cl)cc3)o2)c(O)c1	.	.	/	/	/
SMILES	KCNQ2 block	KCNQ2 pot	KCNQ2 block conf	KCNQ1 spec	CHO Tl ctr	others
C=C1CCN([C@@H](CC(C)C)C(=O)NCc2ccc(Cl)c(Cl)c2)S(=O)(=O)c2ccccc21	.	/	/	/	/
COc1cc2c(cc1OC)C(CSc1ccccc1C(=O)O)=NC(C)(C)C2	.	/	/	/	/
CC1=C2C(CCS2(=O)=O)CC2(C1)C(=O)OC(C)(C)OC2=O (stereo not given)	.	.	/	/	/
N#C/C(=C\C=C\c1ccccc1)C(=O)Nc1ccccc1	-7.41	.	.	.	.
CSCCC(NC(=O)c1ccccc1Br)C(=O)N1CCCC(C(F)(F)F)C1 (stereo not given)	-9.3	.	-16%	.	.	KCNQ2 patch conf=+
C/C(=N\OCC(=O)NC12CC3CC(CC(C3)C1)C2)c1cc2ccccc2o1	-6.8	.	-38.5%	-37.0%	-27.0%	KCNQ2 patch conf=.
COc1ccc(C(F)(F)F)cc1N/C=C/c1nnnn1-c1ccc(C)cc1	.	/	/	/	/
Cc1onc(-c2ccccc2)c1C(=O)Nc1nc(-c2ccccc2)cs1	-7.2	.	.	.	.
CCc1nn(C(C)C(=O)N2CCN(Cc3ccccc3)CC2)c(=O)c2cc3occc3n12 (stereo not given)	.	/	/	/	/
Cc1ccc(OCC(=O)Nc2nnc(S(=O)(=O)N3CCC(C)CC3)s2)cc1	.	.	/	/	/
COc1ccc(Nc2ccccc2NC(=O)c2ccccc2Br)cc1	-9.6	.	-22%	.	.	KCNQ2 patch conf=+
